From PubChem
Only some compounds are listed: those with a hit (about 9.2% of all), similar ones and a draw of the others.
ELG1 genotox = qHTS screen for small molecules that induce genotoxicity in human embryonic kidney (HEK293T) cells expressing luciferase-tagged ELG1 | actives 1.3% (n = 330,000) | AID 504466, 2011 | HEK293T ELG1-luciferase reporter, luminescence, 16 h | Potency, µM (top dose mostly 46 µM), actives largely listed as activators; further: nearly all actives have a fitted effect of over 60% in size
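Genotoxic stress is detected as increased luminescence from luciferase-tagged ELG1 in HEK293T cells, measured with ONE-Glo after a 16 hr treatment at 37 °C.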
ELG1 repair inh = qHTS screen for small molecules that inhibit ELG1-dependent DNA repair in human embryonic kidney (HEK293T) cells expressing luciferase-tagged ELG1; HEK293T ELG1-luciferase reporter, luminescence, 16 h; DNA damage induced by 5-fluorouridine; Potency, µM (titrated, usually from 46.1 µM), actives largely listed as inhibitors; actives 2.3% (n = 330,000); AID 504467, 2011; further: nearly all actives have a fitted effect of over 55% in size
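Luminescence from the luciferase reporter, measured 30 min after ONE-Glo reagent at room temperature, was the read-out. Beforehand, 2,000 cells per well were exposed for 16 hr at 37 °C to 5-fluorouridine together with compound or vehicle.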
Rab9 prom act = qHTS Assay for Rab9 Promoter Activators; Huh7 Rab9 promoter-luciferase reporter, luminescence, 24 h; Potency, µM (doses to about 9.22 µM), hits mostly activators; actives 2.8% (n = 320,000); AID 485297, 2010; further: nearly all actives have a fitted effect of over 60% in size
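Luciferase signal after 10 min detection reagent at ambient indicates Rab9 promoter upregulation; stably transfected Huh7 cells were treated 24 h with compound in DMSO at 37 °C, 5% CO2.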
NPC1 promoter act = qHTS Assay for NPC1 Promoter Activators. Huh7 NPC1 promoter luciferase reporter, 24 h. Potency, µM (top dose mostly 9.22 µM), actives largely listed as activators. actives 2.4% (n = 320,000); further: nearly all actives have a fitted effect of over 60% in size
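Cells: Huh7 expressing luciferase under the NPC1 promoter, 1500/well. Seeded 2 h, compound added, incubated 24 h at 37 °C. Luciferase reagent, 10 min ambient, then luminescence.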
SMN2 splice enh = qHTS Assay for Enhancers of SMN2 Splice Variant Expression; Potency, µM (top dose mostly 46.1 µM), most hits filed as activators; HEK293 SMN2-luciferase splicing reporter, luminescence, 30-36 h; actives 2.8% (n = 210,000); further: nearly all actives have a fitted effect of over 55% in size
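qHTS luciferase splicing reporter: luminescence rises when SMN2 exon 7 is included in transfected HEK293 cells. Compound exposure lasted 30-36 h at 37C, with 4.5 mM final sodium butyrate as control, followed by a ONE-Glo read.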
FLuc counter = qHTS profiling assay for firefly luciferase inhibitor/activator using purifed enzyme and Km concentrations of substrates (counterscreen for miR-21 project); Luciferin 4-monooxygenase (Photinus pyralis), P08659; purified FLuc, Km substrates, luminescence inhibition; Potency, µM (doses to about 57.5 µM), most hits filed as inhibitors; actives 6.9% (n = 360,000); further: nearly all actives have a fitted effect of over 55% in size
Target sequence (P08659 whole entry, looked up): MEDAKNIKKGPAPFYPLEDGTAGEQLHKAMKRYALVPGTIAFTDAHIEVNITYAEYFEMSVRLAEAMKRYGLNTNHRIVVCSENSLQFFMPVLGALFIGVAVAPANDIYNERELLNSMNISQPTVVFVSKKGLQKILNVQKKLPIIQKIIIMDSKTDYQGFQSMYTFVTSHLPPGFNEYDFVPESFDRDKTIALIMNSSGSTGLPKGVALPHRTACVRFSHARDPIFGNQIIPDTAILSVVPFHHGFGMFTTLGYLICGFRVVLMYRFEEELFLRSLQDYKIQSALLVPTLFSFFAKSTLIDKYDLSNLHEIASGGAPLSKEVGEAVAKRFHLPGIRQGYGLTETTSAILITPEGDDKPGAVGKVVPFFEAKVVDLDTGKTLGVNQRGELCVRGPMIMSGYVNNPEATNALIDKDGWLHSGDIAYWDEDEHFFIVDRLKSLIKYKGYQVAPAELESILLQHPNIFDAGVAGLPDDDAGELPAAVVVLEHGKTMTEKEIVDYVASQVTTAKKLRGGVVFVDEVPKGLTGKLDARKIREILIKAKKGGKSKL
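Purified P. pyralis luciferase (10nM final) with 10uM D-luciferin and 10uM ATP (Km levels) in 50mM Tris acetate pH 7.5, 10mM Mg acetate, 0.01% Tween-20, 0.05% BSA; qHTS 6-point titration, ~60 µM downward; luminescence read.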
Large screens that a line does not name were inactive. The call rests on the fitted dose curve; in most records, active means well fitted curve in the direction sought with a large enough effect; inconclusive means small, poorly fitted or top-dose-only effect, or another doubt; inactive means no such curve, though single readings can be large; an effect the other way counts as inactive or inconclusive.

COc1c(C)cc(C(=O)C2CCCN(Cc3cnc(N4CCOCC4)s3)C2)cc1C (stereo not given)	ELG1 repair inh 21µM
COc1ccccc1CNC(=O)COC(=O)c1ccc(C)c(S(=O)(=O)N2CCCCC2)c1	none (no result: SMN2 splice enh)
CCOC(=O)c1oc2ccccc2c1N	ELG1 repair inh inconclusive
COc1ccc(C(=O)Nn2c(SCC(=O)NCc3ccccc3)nc3ccccc3c2=O)cc1	ELG1 genotox 0.082µM, ELG1 repair inh inconclusive, Rab9 prom act 0.13µM, NPC1 promoter act 0.4µM, SMN2 splice enh inconclusive, FLuc counter 2.7µM
COc1ccc(CC(=O)Nc2ccccc2C(=O)N2CCCC2)cc1	none (no result: SMN2 splice enh)
CC(=O)c1cccc(Nc2ncnc3ccc(Br)cc23)c1	ELG1 repair inh 18µM (no result: SMN2 splice enh)
Cc1cc2c(s1)c1cnn(-c3ccccc3)c(=O)c1n2C	Rab9 prom act inconclusive, FLuc counter 6.75µM (no result: SMN2 splice enh)
COc1ccccc1Nc1nc(C)c(C(=O)Nc2ccccc2)s1	FLuc counter 15µM
Nc1c(N)c2ccccc2oc1=O	ELG1 repair inh inconclusive
O=C(Nc1ccccn1)c1ccc(Br)s1	ELG1 genotox inconclusive, ELG1 repair inh inconclusive, Rab9 prom act 3.98µM, NPC1 promoter act 1.78µM, FLuc counter 10.7µM (no result: SMN2 splice enh)
CCOc1ncccc1C(=O)Nc1cc(S(=O)(=O)N(CC)CC)ccc1N1CCOCC1	ELG1 repair inh 5.17µM (no result: Rab9 prom act, NPC1 promoter act, SMN2 splice enh, FLuc counter)
Cc1cccc(N2CCN(C(=O)CN3C(=O)C4CC=CCC4C3=O)CC2)c1C (stereo not given)	ELG1 repair inh inconclusive, Rab9 prom act 3.2µM, NPC1 promoter act inconclusive, FLuc counter 17µM
Cc1ccnc(NC(=O)c2cccc(S(=O)(=O)N3CCCc4ccccc43)c2)c1	ELG1 genotox 7.3µM, ELG1 repair inh inconclusive, FLuc counter 4.78µM (no result: SMN2 splice enh)
CC1CC(C)CN(C(=O)Nc2ccc(Br)cc2)C1 (stereo not given)	FLuc counter inconclusive
CN(Cc1cccc(Cl)c1Cl)C(=O)c1cccc(S(=O)(=O)N2CCN(Cc3ccccc3)CC2)c1	ELG1 repair inh inconclusive (no result: SMN2 splice enh)
Cc1ccc(NC(=O)CN(Cc2ccccc2)S(=O)(=O)c2ccc3nc(C)sc3c2)c(C)c1	none (no result: ELG1 genotox, ELG1 repair inh, Rab9 prom act, NPC1 promoter act, SMN2 splice enh)
COc1ccc(CCNC(=O)/C=C/c2ccc3ccccc3n2)cc1OC	ELG1 repair inh inconclusive (no result: SMN2 splice enh)
Cc1c(Cl)cccc1NC(=O)CCN1C(=O)c2ccccc2Sc2ncccc21	none (no result: ELG1 genotox, ELG1 repair inh, Rab9 prom act, NPC1 promoter act, SMN2 splice enh)
CCCCc1nc2cc(C(=O)N3CCC(OCCOC)CC3)ccc2o1	ELG1 genotox inconclusive, FLuc counter inconclusive (no result: SMN2 splice enh)
CCn1c(=O)c(C(=O)Nc2cnccn2)c(O)c2ccccc21	none
COc1ccc2nc(NC(=O)c3ccccc3O)sc2c1	ELG1 genotox inconclusive, ELG1 repair inh inconclusive, Rab9 prom act 0.79µM, NPC1 promoter act 1.3µM, FLuc counter 0.13µM (no result: SMN2 splice enh)
Cc1ccc(CNC(=O)c2cccn2-c2nnc(N3CCCCC3)s2)cc1	none (no result: ELG1 genotox, ELG1 repair inh, Rab9 prom act, NPC1 promoter act, SMN2 splice enh)
COCCN1C(=O)N[C@@H](c2cccc(C(F)(F)F)c2)C(C(C)=O)=C1C	none (no result: ELG1 genotox, ELG1 repair inh, Rab9 prom act, NPC1 promoter act, FLuc counter)
COc1ccc(C(=O)Nc2ccc3c(c2)nc(CCNC(=O)c2ccco2)n3C)cc1	ELG1 repair inh inconclusive, FLuc counter 15.1µM (no result: SMN2 splice enh)
CC(=O)NCc1c(I)c(NC(C)=O)c(I)c(C(=O)O)c1I	none (no result: ELG1 genotox, ELG1 repair inh, Rab9 prom act, NPC1 promoter act, FLuc counter)
O=C(Oc1ccc2c(c1)OCO2)c1ccc(F)cc1Cl	ELG1 repair inh inconclusive, Rab9 prom act inconclusive, FLuc counter 2.7µM
Oc1ccccc1N1CCN(c2ncnc3scc(-c4ccc(F)cc4)c23)CC1	ELG1 repair inh 9.2µM (no result: SMN2 splice enh)
CC(=O)N(C1=C(N2CCOCC2)C(=O)c2ccccc2C1=O)c1ccc(C(=O)O)cc1	ELG1 repair inh 23.1µM (no result: SMN2 splice enh)
Cc1ccc2nc(-c3ccc(NC(=O)CN4CCN(c5ccccn5)CC4)cc3)sc2c1	ELG1 genotox inconclusive, ELG1 repair inh inconclusive, Rab9 prom act inconclusive, NPC1 promoter act inconclusive, FLuc counter 11µM (no result: SMN2 splice enh)
COc1cc(C2C(C#N)=C(N)N(N(C)C)C3=C2C(=O)CC(C)(C)C3)cc(OC)c1OC (stereo not given)	none (no result: SMN2 splice enh)
O=C(CCN1CCN(c2ccccc2)CC1)N/N=C/c1ccccc1OC(F)F	ELG1 repair inh 11.6µM
O=C(NC12CC3CC(CC(C3)C1)C2)c1ccc(-c2ccccc2Cl)o1	ELG1 genotox inconclusive, ELG1 repair inh inconclusive, Rab9 prom act 2µM, NPC1 promoter act 1.1µM, FLuc counter 1.9µM
COC(=O)c1ccc2nc(NC(=O)C3CC3)sc2c1	ELG1 genotox inconclusive, ELG1 repair inh inconclusive, Rab9 prom act inconclusive, NPC1 promoter act 2.2µM, FLuc counter 19µM (no result: SMN2 splice enh)
COCCn1c(C)cc(C(=O)CN2CCCCC2)c1C	none
COc1ccc(-c2cn[nH]c2-c2ccc(O)cc2O)cc1OC	none (no result: SMN2 splice enh)
CCCCNc1nc(Oc2ccc(OCCC)nn2)nc(N(C)C)n1	none (no result: ELG1 genotox, ELG1 repair inh, Rab9 prom act, NPC1 promoter act)
O=C(Nc1nc2ccccc2n1CCOc1ccccc1Cl)c1ccccc1	FLuc counter 4.8µM (no result: ELG1 genotox, ELG1 repair inh, Rab9 prom act, NPC1 promoter act)
